# The list is not random: actives were taken first. Their share in the collection is about 1.7%.
# GLP-1R inv ag: GLP-1 receptor (human) inverse agonism; HEK293 GLP-1R CRE-luciferase, luminescence, 24 h; GLP-1R form is constitutively active; Potency, µM (doses to about 38.3 µM), most hits filed as inhibitors; 410,000 compounds, 1.6% hits; AID 624417; also: nearly all actives have a fitted effect of over 55% in size
# Target sequence (P43220 whole entry, looked up): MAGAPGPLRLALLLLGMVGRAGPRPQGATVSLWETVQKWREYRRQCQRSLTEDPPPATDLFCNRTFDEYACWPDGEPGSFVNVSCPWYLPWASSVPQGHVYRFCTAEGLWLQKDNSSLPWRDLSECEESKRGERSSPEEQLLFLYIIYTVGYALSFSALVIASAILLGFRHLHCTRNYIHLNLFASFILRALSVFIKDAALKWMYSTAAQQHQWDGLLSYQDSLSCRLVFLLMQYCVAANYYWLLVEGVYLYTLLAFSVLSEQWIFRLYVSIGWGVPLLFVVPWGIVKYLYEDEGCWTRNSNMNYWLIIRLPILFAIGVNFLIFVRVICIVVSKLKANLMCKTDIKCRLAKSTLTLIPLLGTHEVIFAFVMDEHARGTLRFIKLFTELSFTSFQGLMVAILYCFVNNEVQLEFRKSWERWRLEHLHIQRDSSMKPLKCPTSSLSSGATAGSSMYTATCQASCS
#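 HEK293 cells stably co-expressing a cAMP-responsive luciferase reporter and constitutively active GLP-1R were seeded, incubated 12 h, then exposed to compounds for 24 h at 37 C. Luminescence was read 12 min after detection reagent; inverse agonists lower signal.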
# PTHR1 agonist: PTHR1 (human) receptor agonism | Q03431 | HEK293 GP2 PTHR1 cells, GloSensor cAMP luminescence, 1 h | Potency, µM (series often up to 115 µM), most hits filed as activators | 410,000 compounds, 0.075% hits; also: nearly all actives have a fitted effect of over 55% in size
#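 HEK-293-derived GP2 cells expressing PTHR1 and a GloSensor cAMP reporter, 3,000/well, plated overnight, given luciferin plus IBMX (each 0.5 mM as added) for 1 h at 37 °C, then compound for 1 h at 37 °C. Luminescence was read after 15 min at room temperature.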
# HEK293 tox: cytotoxicity in counter-screen for GLP-1R inverse agonists; HEK293 cAMP-luciferase reporter cells, luminescence, 24 h; Potency, µM (doses to about 38.3 µM), usual class: inhibitors; 410,000 compounds, 0.13% hits; AID 624418;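 also: loss of luciferase light is scored as toxicity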
#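 Quantitative HTS format, 1536 wells, 200 cells/uL seeded. Compounds: 23 nL, 24 h, 37 °C. Detection: luciferase reagent, luminescence at 12 min RT; decreased signal taken as cytotoxic.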
# GLP-1R agonist: agonists of human GLP-1 receptor | P43220 | HEK293 GLP-1R CRE-luciferase, luminescence, 4-6 h; cells express a hypersensitive GLP-1R form | Potency, µM (series often up to 45.6 µM), usual class: activators | 380,000 compounds, 0.007% hits
# Numbers stand for hits; – = inactive; ? = inconclusive; · = no result shown. Calls follow the shape of the dose curve; as a rule, active = well fitted curve in the direction sought with a large enough effect; inconclusive = small, poorly fitted or top-dose-only effect, or another doubt; inactive = no such curve, though single readings can be large; an effect the other way counts as inactive or inconclusive.
SMILES,GLP-1R inv ag,PTHR1 agonist,HEK293 tox,GLP-1R agonist
COc1ccc(NC(=S)NCCSc2ccc(C)cc2)c(OC)c1,10µM,–,?,–
CCN1CCN(c2ncnc3c2cnn3-c2ccc(F)cc2)CC1,–,–,–,·
COc1ccc(-c2nc(N3CCCCCC3)sc2C(=O)c2ccccc2)cc1,2µM,–,–,–
Cc1nc2scc(C)n2c(=O)c1S(=O)(=O)Nc1cccc(O)c1,–,–,–,·
Cc1onc(-c2ccccc2Cl)c1C(=O)N1CCN(c2cccc(Cl)c2)CC1,1µM,–,–,–
CCOC(=O)c1c(C)c(C(=O)Nc2ccc3c(c2)OCO3)c(C)n1C,–,–,–,–
Cn1nc(C(C)(C)C)c([N+](=O)[O-])c1C(=O)Nc1ccc(Br)cc1,2.8µM,–,–,–
CCOc1cccc(CC(=O)N2CCc3c([nH]c4ccccc34)C2c2ccc(Cl)cc2)c1OCC (configuration not stated),10µM,–,–,·
CCOC(=O)C1(CCOc2ccccc2)CCN(Cc2cccc(-n3cccn3)c2)CC1,5µM,–,–,–
CC1c2ccccc2SC(CCCN(C)C)c2ccccc21 (configuration not stated),11µM,–,–,–
CCOC(=O)c1ccc(N2C(=O)c3n[nH]c(-c4ccco4)c3C2c2ccc(C)cc2)cc1 (configuration not stated),?,–,?,–
Cc1ccccc1N1CCN(C(=O)c2cc(-c3ccccc3)nc3c2cnn3C(C)C)CC1,–,–,–,–
NC(=O)c1cc(S(=O)(=O)NCCc2ccc(Cl)cc2)cs1,–,–,–,–
O=C(CCSCc1cccc(Cl)c1)NCCC1=CCCCC1,10µM,–,–,–
Cc1cc(C)n(-c2nc3ccccc3nc2Nc2ccc(Cl)c(C(=O)OC(C)C)c2)n1,–,–,–,·
CC(C)NS(=O)(=O)c1ccc(OCC(=O)N2CCN(c3ccccc3F)CC2)cc1,–,–,–,·
C/C=C1\NC(=O)[C@H]2CSSCC/C=C\[C@H](CC(=O)N[C@H](C(C)C)C(=O)N2)OC(=O)C(C(C)C)NC1=O (some centres not stated),·,·,·,–
COc1cccc(NC(=O)Nc2cccc(C(=O)O)c2)c1,2µM,–,–,–
Cc1cc2c(cc1C)C(c1ccccc1OC(C)C)CC(=O)N2 (configuration not stated),10µM,–,–,–
CCOC(=O)CN[C@@H](C(=O)N1CC[C@H]1C(=O)NCc1ccc(/C(N)=N/O)cc1)C1CCCCC1,·,·,·,–
CC1(C)C2CC[C@]1(C)[C@@H](O)C2,·,·,·,–
CC(NC(=S)NC1CCC(C(C)(C)C)CC1)c1ccccc1 (configuration not stated),10µM,–,–,–
Cc1ccc(S(=O)(=O)c2nc(-c3ccccc3Cl)oc2N2CCN(C)CC2)cc1,10µM,–,–,–
CC(CNC(=O)c1ccccc1Cl)c1ccccc1 (configuration not stated),–,–,–,–
CCN(CCCCOC(=O)c1ccc(OC)c(OC)c1)[C@@H](C)Cc1ccc(OC)cc1,·,·,·,–
SMILES,GLP-1R inv ag,PTHR1 agonist,HEK293 tox,GLP-1R agonist
O=C(Nc1ccc(Cl)c([N+](=O)[O-])c1)C(Sc1ccccc1)c1ccccc1 (configuration not stated),8.9µM,–,?,–
CCN(CC)S(=O)(=O)c1cc(NC(=O)C2CCN(c3ncnc4sc(C)c(C)c34)CC2)ccc1Cl,2.5µM,–,–,–
CCCOc1ccc(N2C(=O)CC(N(Cc3ccc(OC)cc3)C(=S)Nc3ccccc3)C2=O)cc1 (configuration not stated),?,–,–,–
O=[N+]([O-])c1cc2ncccc2c2ncccc12,3.2µM,–,?,–
CCOC(=O)C1(CCOc2ccccc2)CCN(Cc2ccc(OC)cc2)CC1,10µM,–,–,–
N#Cc1ccc(OC(=O)c2cc(-c3ccc(Cl)cc3)on2)cc1,–,–,–,·
CCCCC(=O)N(Cc1ccc(-c2ccccc2-c2nn[nH]n2)cc1)C(C(=O)O)C(C)C (configuration not stated),·,·,·,–
Cc1ccnc(Nc2nc3ccccc3o2)n1,2.51µM,–,?,–
COc1ccccc1C=NN=C(NN=Cc1ccccc1OC)NN=Cc1ccccc1OC,2.2µM,–,5µM,–

# Source: PubChem BioAssay (National Center for Advancing Translational Sciences (NCATS))
